Here are results for 17 sequences from the supplement of paper PMC6555819.

The experiment has as its system THRa homodimer (NR concentration 90 nM). Description: PBM binding z-score (relative to random genomic background probes); higher = stronger binding; sequences stand for … in GC…GCGATTGACAGCGTAGAATGAAGG
An outline of the steps: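 Each nuclear receptor dimer, without ligand, was incubated for 1 h on custom Agilent 4×180K protein-binding microarrays. Binding was detected with antibodies against each partner (one per run), and scanned fluorescence was regression-normalized. The binding z-scores are referenced to random human genomic background probes.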
Regarding GCTCGCAGGACAAGGTCAGAGCTTTGTCCGTAGA, the PBM binding z-score came out at 1.09. The figure for ATCGAAAGGTAGAAGGTGAGTATACCCACCCGAA is -0.265; for AGAACGAGGGCAATGAGTTGAAAGCACGGGTGGC it is -0.343; for TTTCAAAGTTCAAAGGTAACGTAAGTATCCACAC it is 0.252.

Take TAGCGTAGGTCATTGGGCCAGTATAGTACGCATC: the PBM binding z-score is -0.396. The value for ATCTCTAGGTAACCAAGTTCAGTGGATGCCGAAC was 0.709; that for CCGAGTAGGTTCTGGGGCATTCAGGCAACGGTGA was 0.0185.

ATATGTAGGTTAAGGGTCAGTCAGGTTGGTTCGC: the PBM binding z-score was 1.68.

CTTCCAAGGTCAGAGAGGTCAGTGAATGCCGAGT: the PBM binding z-score worked out at 2.74. The value for GCGACTGGGGCTAAGCAGGTTACCATAAGGTTGG was 0.145.

Sequence TCTAACAGGCCAGAGGGTCACTCAAGAGGTACGG displayed a PBM binding z-score of -0.107.

GCTAGCAGGCCAATTGGGTCACTCAATGACGGGC: the PBM binding z-score is 0.0976. For ATCGAAAGGTCGTGATGTGAGTATACAGAAAGGC, the PBM binding z-score came out at 0.0191. The figure for AGTCAAAGTTCAGGAGGAGGTAACGTAAAGCACG is 0.548.

CAGCCTAGGTCAGGGCCACTATAGGAGGAACGTT: the PBM binding z-score was 0.516. The figure for ACTAGCAGGCTAAGTTTGGGTCACTCAAACAAAG is 0.936.

As to ACAGTCAGGTGAGTGAAGGTAACTCAGCTGGACG, the PBM binding z-score was -0.205.
